Results published in the supplement of paper PMC10981050.
Several values for one entry are separate records, joined by “and”; a condition that tells them apart may be missing. Identical values can stand only once. Counter-ions that a name gives are not always drawn.

Assays:
Assay in all cases: cell viability relative to vehicle control; higher = less cytotoxic
Settings in all cases: 10 µM
K562 = system: K562
Method in brief: (§1)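 Four leukaemia lines, as CRISPR-edited mutant clones and isogenic wild-type clones, were tested against Selleck bioactive, kinase and epigenetic probe libraries after removal of identity-inconsistent compounds. Cells were exposed to a single 10 µM dose for 48 h, and CellTiter-Glo luminescence was then read. Viability was calculated relative to the on-plate vehicle control.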

MARIMO = system: MARIMO
Method in brief: as §1

MOLM14 = system: MOLM14
Method in brief: as §1

OCI-AML2 = system: OCI-AML2
Method in brief: as §1

Row | SMILES | cell viability (K562; SRSF2 genotype: SRSF2 P95H/wt) | cell viability (K562; SRSF2 genotype: SRSF2 wt/wt) [%] | cell viability (MARIMO; SRSF2 genotype: SRSF2 P95H/wt) [%] | cell viability (MARIMO; SRSF2 genotype: SRSF2 wt/wt) [%] | cell viability (MOLM14; SRSF2 genotype: SRSF2 P95H/wt) [%] | cell viability (MOLM14; SRSF2 genotype: SRSF2 wt/wt) [%] | cell viability (OCI-AML2; SRSF2 genotype: P95H/wt) [%] | cell viability (OCI-AML2; SRSF2 genotype: wt/wt) [%]
1 | CC[N+](C)(CC)CCOC(=O)C(O)(c1ccccc1)c1ccccc1 [Methylbenactyzine Bromide] | 95.9% and 96.8% | 100 | 97.7 | 104 | 96.1 | 102 | 97.7 | 91
2 | Cc1cccc([C@H](C)c2c[nH]cn2)c1C [Dexmedetomidine] | 97.4% and 102% | 98.5 | 95.6 | 101 | 105 | 102 | 114 | 95.9
3 | CC(C)N(CCC(C(N)=O)(c1ccccc1)c1ccccn1)C(C)C (stereo not drawn) [disopyramide phosphate] | 98.9% and 108% | 106 | 104 | 109 | 104 | 104 | 107 | 96.2
4 | CN1CCCCC1Cn1cc(C(=O)c2cc([N+](=O)[O-])ccc2I)c2ccccc21 (stereo not drawn) | 83.1% and 88.8% | 87.2 | 84.2 | 103 | 3.13 | 2.06 | 76.2 | 65.5
5 | OC(c1ccccc1)(c1ccccc1)C1CCNCC1 [Azacyclonol] | 93.7% and 92.3% | 95.1 | 85.4 | 94.4 | 94.7 | 97.8 | 89 | 94.5
6 | C=C[C@@]12CN(C)[C@H]3C[C@]14C(=Nc1ccccc14)[C@@H]1C[C@@H]2[C@@H]3CO1 [Koumine] | 99.2% and 99.1% | 98.6 | 102 | 102 | 104 | 96.2 | 101 | 101
7 | COC1=C[C@@H]2[C@@H]3Cc4ccc(OC)c(O)c4[C@]2(CCN3C)CC1=O [Sinomenine (Cucoline)] | 103% and 95.1% | 90.5 | 97.9 | 96.2 | 89.9 | 97.3 | 95 | 97.8
8 | O=c1ccc2cc(O[C@@H]3O[C@H](CO)[C@@H](O)[C@H](O)[C@H]3O)c(O)cc2o1 [Aesculin (Esculin)] | 104% and 98.9% | 100 | 96.9 | 97.7 | 101 | 99.7 | 95.1 | 93.3
9 | O=C(O[C@H]1C[N+]2(CCCOc3ccccc3)CCC1CC2)C(O)(c1cccs1)c1cccs1 [Aclidinium Bromide] | 104% and 98.9% | 101 | 108 | 111 | 103 | 106 | 106 | 106
10 | Cc1cccc(C)c1NC(=O)CN1CCCC1=O [Nefiracetam (Translon)] | 108% and 104% | 107 | 109 | 107 | 105 | 100 | 103 | 110
11 | C[N+](C)(C)CCCCCCCCCC[N+](C)(C)C [Decamethonium Bromide] | 100% and 109% | 111 | 98.9 | 102 | 102 | 101 | 120 | 102
12 | CN1CCC(c2c[nH]c3ccc(O)cc23)CC1 | 107% and 100% | 102 | 101 | 104 | 103 | 102 | 91.8 | 105
13 | C[C@H]1CC[C@@H]2N(C1)C[C@H]1[C@@H]3C[C@H]4[C@@H](CC(=O)[C@H]5C[C@@H](O)CC[C@@]54C)[C@@H]3CC[C@H]1[C@]2(C)O [Imperialine] | 112% and 97.8% | 109 | 103 | 101 | 105 | 106 | 101 | 107
14 | CCN1CCN(C(=O)Cc2ccc(Nc3ncc(F)c(Nc4ccc(C(=O)Nc5ccccc5Cl)cc4)n3)cc2)CC1 [Aurora A Inhibitor I] | 0.7% and 0.51% | 15.3 | 0.53 | 3.65 | 0.41 | 0.49 | 4.67 | 4.81
15 | O=P1(NCCCl)OCCCN1CCCl (stereo not drawn) [Ifosfamide] | 98.8% and 105% | 104 | 105 | 100 | 104 | 101 | 111 | 98
16 | Cn1c(CCCC(=O)O)nc2cc(N(CCCl)CCCl)ccc21 [Bendamustine HCL] | 97.2% and 96.8% | 96.3 | 94.5 | 104 | 86.3 | 97.8 | 66.5 | 83
17 | C[N+]1(C)CCCC(OC(=O)C(O)(c2ccccc2)c2ccccc2)C1 (stereo not drawn) [mepenzolate bromide] | 106% and 102% | 98.9 | 103 | 112 | 104 | 104 | 101 | 105
18 | Cc1cccc(C)c1NC1=NCCCS1 [Xylazine HCl] | 101% and 85.1% | 82.8 | 85.1 | 96.8 | 90.4 | 91.5 | 89.1 | 93.1
19 | C/C(=C\c1csc(C)n1)[C@@H]1C[C@@H]2O[C@@H]2CCC[C@H](C)[C@H](O)[C@@H](C)C(=O)C(C)(C)[C@@H](O)CC(=O)O1 [Epothilone A] | 22.5% and 33% | 32.5 | 7.48 | 5.2 | 6.35 | 2.31 | 7.11 | 8.21
20 | CC[C@@H]1CN2CC[C@@]3(C(=O)Nc4ccccc43)[C@@H]2C[C@@H]1/C(=C\OC)C(=O)OC [Corynoxine] | 95.5% and 98.3% | 97.9 | 75.2 | 69.5 | 77.1 | 82.5 | 92.9 | 79.2
21 | Cc1ccccc1-n1c(Cn2ncc3c(N)ncnc32)nc2cccc(C)c2c1=O | 93.5% and 98.8% | 91.3 | 90.7 | 93.7 | 81.9 | 81.3 | 81.5 | 83.9

Row | SMILES | cell viability (K562; SRSF2 genotype: SRSF2 P95H/wt) | cell viability (K562; SRSF2 genotype: SRSF2 wt/wt) [%] | cell viability (MARIMO; SRSF2 genotype: SRSF2 P95H/wt) [%] | cell viability (MARIMO; SRSF2 genotype: SRSF2 wt/wt) [%] | cell viability (MOLM14; SRSF2 genotype: SRSF2 P95H/wt) [%] | cell viability (MOLM14; SRSF2 genotype: SRSF2 wt/wt) [%] | cell viability (OCI-AML2; SRSF2 genotype: P95H/wt) [%] | cell viability (OCI-AML2; SRSF2 genotype: wt/wt) [%]
22 | CN1C(=O)[C@@]23C[C@]4([C@]56C[C@@]78SS[C@@](CO)(C(=O)N7[C@H]5Nc5ccccc56)N(C)C8=O)c5ccccc5N[C@@H]4N2C(=O)[C@]1(CO)SS3 [Chaetocin] | 0.42% and 0.29% | 0.65 | 0.27 | 0.33 | 0.25 | 0.28 | 0.23 | 0.24
23 | Cc1sc2c(c1C)C(c1ccc(Cl)cc1)=N[C@@H](CC(=O)OC(C)(C)C)c1nnc(C)n1-2 | 53.8% and 59.9% | 61.5 | 22.3 | 30.9 | 15.9 | 11.6 | 17.5 | 30.2
24 | CCNc1nc(Cl)nc(NC(C)C)n1 [Atrazine] | 97.5% and 94.1% | 98.2 | 90.6 | 102 | 93.9 | 97 | 99.1 | 104
25 | C[C@](O)(COc1ccc(C#N)cc1)C(=O)Nc1ccc(C#N)c(C(F)(F)F)c1 | 90.6% and 94.9% | 97.9 | 98.7 | 94.2 | 94 | 96.7 | 99.4 | 93.4
26 | O=c1[nH]c2ccccc2n1CCCN1CCC(n2c(=O)[nH]c3cc(Cl)ccc32)CC1 [Domperidone (Motilium)] | 78.9% and 85.9% | 79.7 | 77.9 | 87.4 | 92.4 | 91.8 | 78.8 | 85.7
27 | O=c1ccc2c(O)c3ccoc3cc2o1 [Bergaptol] | 108% and 106% | 116 | 105 | 95.6 | 113 | 107 | 106 | 97.5
28 | C[C@@H]1O[C@@H](O[C@H]2C[C@@H](O)[C@]3(CO)[C@H]4[C@H](O)C[C@]5(C)[C@@H](C6=CC(=O)OC6)CC[C@]5(O)[C@@H]4CC[C@]3(O)C2)[C@H](O)[C@H](O)[C@H]1O [Ouabain] | 10.4% and 12.3% | 12.4 | 10.7 | 4.01 | 3.34 | 0.78 | 0.73 | 2.79
29 | COc1cc(-n2c(=S)[nH]c3ccccc3c2=O)c(Cl)cc1Cl [Mdivi-1] | 91.9% and 96.6% | 94.2 | 90.7 | 95.2 | 91 | 102 | 109 | 116
30 | CN1C(=O)COc2c(C(=O)NC3CN4CCC3CC4)cc(Cl)cc21 (stereo not drawn) [Azasetron HCl] | 96.6% and 91.5% | 94.9 | 92.8 | 98.7 | 90.5 | 97.3 | 95.9 | 94.7
31 | C[C@]12CCC(=O)C[C@@H]1CC[C@@H]1[C@@H]2CC[C@]2(C)[C@@H](O)CC[C@@H]12 [Dihydrotestosterone (DHT)] | 97% and 97.8% | 97.7 | 95.3 | 109 | 93.9 | 102 | 96.5 | 101
32 | CCN(C)C(=O)Oc1cccc([C@H](C)N(C)C)c1 [Rivastigmine tartrate (Exelon)] | 103% and 106% | 101 | 101 | 105 | 99.5 | 108 | 104 | 113
33 | C[C@@H]1CC[C@H]2[C@@H](C)C(=O)O[C@@H]3O[C@@]4(C)CC[C@@H]1[C@]32OO4 [Artemisinin] | 83% and 79.2% | 78.7 | 74.8 | 93.3 | 85.8 | 87.3 | 84.6 | 98.2
34 | COC(=O)Nc1nc2ccccc2[nH]1 [Carbendazim] | 35% and 44.4% | 51.9 | 36.2 | 31.8 | 58.5 | 49 | 60.5 | 52.2
35 | Cc1c(N)nc(C(CC(N)=O)NCC(N)C(N)=O)nc1C(=O)NC(C(=O)NC(C)C(O)C(C)C(=O)NC(C(=O)NCCc1nc(-c2nc(C(=O)NCCC[S+](C)C)cs2)cs1)C(C)O)C(O[C@@H]1O[C@@H](CO)[C@@H](O)[C@H](O)[C@@H]1O[C@H]1O[C@H](CO)[C@@H](O)[C@H](OC(N)=O)[C@@H]1O)c1cnc[nH]1 (stereo partly drawn) [Bleomycin sulfate] | 95.9% and 107% | 69.7 | 7.26 | 8.15 | 53.4 | 21.6 | 27 | 36.8
36 | CC(=O)O[C@H]1C(=O)[C@@]2(C)[C@H]([C@H](OC(=O)c3ccccc3)[C@]3(O)C[C@H](O)C(C)=C1C3(C)C)[C@]1(OC(C)=O)CO[C@@H]1C[C@@H]2O | 93.5% and 95% | 102 | 100 | 96.6 | 104 | 102 | 104 | 97.3
37 | C[C@]12CC[C@H](O)C[C@@H]1CC[C@@H]1[C@@H]2CC[C@]2(C)C(=O)CC[C@@H]12 | 94.7% and 104% | 104 | 98.9 | 108 | 98.5 | 107 | 106 | 97.3
38 | C=CC(=C)C [Isoprene] | 102% and 103% | 105 | 103 | 106 | 95.6 | 108 | 103 | 109
39 | CCOC(=O)Nc1ccc(NCc2ccc(F)cc2)cc1N [Retigabine 2HCl] | 94.1% and 97.3% | 97.4 | 91.6 | 103 | 105 | 102 | 96.5 | 102
40 | CC(=O)O[C@H]1[C@H]2[C@@H](OC(=O)Cc3ccccc3)[C@@H](C)C[C@]2(OC(C)=O)C(=O)/C(C)=C/[C@@H]2[C@H](CC[C@@]13CO3)C2(C)C [Euphorbiasteroid] | 63.8% and 85.5% | 84.1 | 111 | 27.6 | 46.1 | 30.6 | 27.2 | 22.4
41 | O=C(CBr)c1ccc(O)cc1 [PTP Inhibitor I] | 106% and 101% | 107 | 103 | 104 | 97.2 | 108 | 104 | 103
